Where “and” joins values, the source holds several entries; their conditions need not be identical. Identical values can stand only once. Calls of active or inactive are those of the source.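 How the source made its calls, unless noted: active means thallium flux through the channel raised or lowered by more than 3 SD from vehicle-only wells, actives on both sides; inactive means the rest.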
What was measured:
R275C = assay: BK channel mutant inhibitors and activators – cell-based, U2OS BacMam, thallium flux, beta subunits, selectivity assay, profiling panel (AID 1259406); conditions: U2OS BacMam BK variants, at 30 µM;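 further: initial slope of Thallos dye fluorescence rise after thallium is added; log ratio against the mean of 0.3% DMSO vehicle wells on the same plate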
R275C/beta1 = assay: as above; conditions: U2OS BacMam BK variants, at 30 µM
R275C/beta2Delta = assay: as above; conditions: U2OS BacMam BK variants, at 30 µM
R275C/beta4 = assay: as above; conditions: U2OS BacMam BK variants, at 30 µM
R275C/Slo1WT/beta2 = assay: as above; conditions: U2OS BacMam BK variants, at 30 µM
[1] = blockers of polyQ-driven CASP3 activation – cell-based (AID 1583); conditions: polyglutamine-induced caspase-3 activation, cell assay; stronger effect = higher value;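 tested at 10 µM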
[2] = yeast 75Q aggregation reduction – 75Q-TubU reporter (AID 1593); conditions: Yeast 75Q polyglutamine aggregation reporter
[3] = blockers of cytochrome c efflux from mitochondria – biochemical, purified mitochondria (AID 1603); conditions: stronger effect = lower value;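 further: mouse liver mitochondria challenged with calcium chloride; signal normalized to the plate average as 100%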
[4] = polyglutamine aggregate formation blockers (AID 1604); conditions: polyglutamine-induced protein aggregation inhibition assay; stronger effect = higher value; tested at 2.5 µM
[5] = glutamate transport activators, MN-1 cells, MN-1 cell line (AID 1612); conditions: MN-1 motor neuron cells, stronger effect = higher value;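 further: tested at 1 µM final; 0% = mean of DMSO vehicle wells on each plate; positive means more glutamate uptake than control and negative means less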
[6] = galactose survival enhancers in mitochondrial complex I cybrids – cell-based, galactose medium, ATP luminescence, primary screen (AID 1645843;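 active means z-score of at least 1.8 in each of two replicates, scored against plate mean and spread of sample wells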;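 further: positive z means more ATP and so rescue of galactose-driven cybrid death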); conditions: complex I mutant cybrid cells, 72 h, stronger effect = higher value
F380Y/beta4 = assay: BK channel mutant inhibitors and activators – cell-based, U2OS BacMam, thallium flux, beta subunits, selectivity assay, profiling panel (AID 1259406); conditions: U2OS BacMam BK variants, at 30 µM;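 further: initial slope of Thallos dye fluorescence rise after thallium is added; log ratio against the mean of 0.3% DMSO vehicle wells on the same plate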
[7] = biological target: Calcium-activated potassium channel subunit alpha-1 (Homo sapiens) + Leucine-rich repeat-containing protein 26 (Homo sapiens) (UniProt Q12791+Q2I0M4); assay: as above; conditions: U2OS BacMam BK variants, F380Y/Slo1WT/gamma1, at 30 µM
Chain of Calcium-activated potassium channel subunit alpha-1 (Homo sapiens) + Leucine-rich repeat-containing protein 26 (Homo sapiens) (Q2I0M4 whole entry, looked up, one chain of several): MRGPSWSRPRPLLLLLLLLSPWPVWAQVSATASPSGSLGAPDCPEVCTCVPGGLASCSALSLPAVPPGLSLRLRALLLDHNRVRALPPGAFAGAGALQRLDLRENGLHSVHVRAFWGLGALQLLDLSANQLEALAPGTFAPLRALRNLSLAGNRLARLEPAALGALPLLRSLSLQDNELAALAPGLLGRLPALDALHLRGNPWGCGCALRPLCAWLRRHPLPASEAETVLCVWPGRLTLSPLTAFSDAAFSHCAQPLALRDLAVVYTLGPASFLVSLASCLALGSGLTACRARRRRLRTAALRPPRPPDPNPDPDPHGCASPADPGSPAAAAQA

[8] = signal quenchers or enhancers, Cy5 substrate/SSB – biochemical, NIH Clinical Collection, E. coli SSB, artefact control for HCV NS3 helicase inhibitor project (AID 743268; call rule not given here); conditions: Cy5-oligo bound E. coli SSB, fluorescence interference
[9] = test system: Hepatitis C virus NS3 helicase; assay: blockers of NS3h binding to DNA – biochemical, fluorescence polarization, NIH Clinical Collection, primary screen (AID 743270; call rule not given here); conditions: NS3 helicase binding to Cy5-dT15 DNA, stronger effect = higher value, concentration not given here
[10] = biological target: Single-stranded DNA-binding protein (Escherichia coli (strain K12)) (UniProt P0AGE0); assay: SSB-ssDNA binding inhibitors – biochemical, fluorescence polarization, NIH Clinical Collection, counter-screen for HCV NS3 helicase inhibitor project (AID 743271; in the data active means inhibition above about 28%); conditions: E. coli SSB-DNA binding, stronger effect = higher value, concentration not given here
[11] = compounds distorting NS3 helicase fluorescence signal – biochemical, NIH Clinical Collection, artefact control for HCV NS3 helicase inhibitor project (AID 743272; call rule not given here;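 further: HCV NS3 helicase with a Cy5 labelled single stranded DNA probe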); conditions: fluorescence interference counterscreen, HCV NS3 helicase assay; stronger effect = lower value

| SMILES | log fold change Tl+ flux (R275C) | log fold change Tl+ flux (R275C/beta1) | log fold change Tl+ flux (R275C/beta2Delta) | log fold change Tl+ flux (R275C/beta4) | log fold change Tl+ flux (R275C/Slo1WT/beta2) | inhibition [1] [%] | score [2] | cytochrome c release ratio [3] | inhibition of aggregation [4] [%] | glutamate uptake change [5] [%] | z-score [6] | log fold change Tl+ flux (F380Y/beta4) | log fold change Tl+ flux [7] | fluorescence ratio [8] | inhibition [9] | inhibition [10] | fluorescence ratio [11] |
| --- | --- | --- | --- | --- | --- | --- | --- | --- | --- | --- | --- | --- | --- | --- | --- | --- | --- |
| Cn1cnc([N+](=O)[O-])c1Sc1ncnc2nc[nH]c12 | -0.0406 (inactive) | 0.0023 (inactive) | -0.053 (inactive) | -0.0246 (inactive) | 0.0598 (inactive) | – | – | – | – | – | – | – | – | – | – | – | – |
| O=C1C(CCS(=O)c2ccccc2)C(=O)N(c2ccccc2)N1c1ccccc1 (stereo not given) | -0.0788 (inactive) | 0.0129 (inactive) | -0.0044 (inactive) | -0.0311 (inactive) | 0.0214 (inactive) | 18.6 | 0.1 | 0.57 | 71.9 | -6.33 | -0.05 (inactive) | 0.0952 (inactive) | 0.000816 (inactive) | – | – | – | – |
| CN(C)CCOC(c1ccc(Cl)cc1)c1ccccn1 (stereo not given) | 0.0106 (inactive) | -0.0266 (inactive) | 0.0559 (inactive) | 0.0288 (inactive) | -0.0144 (inactive) | -21.2 | 1.7 | 0.83 | 44.8 | 21.1 | 1.09 (inactive) | 0.0228 (inactive) | 0.0613 (inactive) | 1.05 (inactive) | -5% (inactive) | -3.53% (inactive) | 1.03 (inactive) |
| Cc1ccc(C)c(OCCCC(C)(C)C(=O)O)c1 | 0.0109 (inactive) | 0.0657 (inactive) | 0.0312 (inactive) | -0.0122 (inactive) | 0.088 (inactive) | 5.02 | -0.33 | 0.86 | 39.4 | 0.82 | 0.125 (inactive) and 0.18 (inactive) | 0.0166 (inactive) | 0.0687 (inactive) | 1.06 (inactive) | 0.45% (inactive) | 1.05% (inactive) | 0.96 (inactive) |
| Cc1cn([C@H]2C[C@H](N=[N+]=[N-])[C@@H](CO)O2)c(=O)[nH]c1=O | -0.0157 (inactive) | -0.0324 (inactive) | 0.0219 (inactive) | 0.00485 (inactive) | 0.022 (inactive) | -8.49 | 1.46 | 1.1 | 48.1 | -23.5 | 0.4 (inactive) and 0.685 (inactive) | 0.0148 (inactive) | 0.0181 (inactive) | 1.05 (inactive) | -3.18% (inactive) | -2.76% (inactive) | 1.04 (inactive) |
| OC(CCN1CCCC1)(c1ccccc1)C1CCCCC1 (stereo not given) | 0.00132 (inactive) | 0.0416 (inactive) | -0.0288 (inactive) | 0.068 (inactive) | -0.0137 (inactive) | 2.81 | 1.52 | 0.63 | 69.2 | 2.81 | -0.65 (inactive) | 0.131 (active) | 0.011 (inactive) | 1.04 (inactive) | -3.18% (inactive) | -3.53% (inactive) | 1.03 (inactive) |
| NC(=O)c1cnccn1 | -0.0218 (inactive) | 0.0553 (inactive) | -0.0119 (inactive) | -0.0116 (inactive) | 0.0474 (inactive) | -0.34 | 1.27 | 1.22 | 69.8 | 25.2 | 0.985 (inactive) and -0.015 (inactive) | 0.0145 (inactive) | -0.0208 (inactive) | 0.1 (active) | -4.09% (inactive) | -2.76% (inactive) | 0.96 (inactive) |
| N[C@@H](C(=O)N[C@@H]1C(=O)N2C(C(=O)O)=C(Cl)CS[C@H]12)c1ccccc1 | 0.0278 (inactive) | 0.0103 (inactive) | 0.0124 (inactive) | -0.0176 (inactive) | -0.0279 (inactive) | – | – | – | – | – | – | -0.0331 (inactive) | -0.07 (inactive) | 0.95 (inactive) | -4.59% (inactive) | 1.97% (inactive) | 0.91 (inactive) |
| COc1ccc(OC)c(C(O)CNC(=O)CN)c1 (stereo not given) | -0.0312 (inactive) | -0.0304 (inactive) | -0.0183 (inactive) | 0.00841 (inactive) | 0.0391 (inactive) | -17.3 | 1.3 | 1.63 | 41.7 | -11.6 | 0.54 (inactive) | 0.0115 (inactive) | 0.0303 (inactive) | 1 (inactive) | -2.27% (inactive) | -2.76% (inactive) | 1.02 (inactive) |
| Nc1ncn([C@@H]2O[C@H](CO)[C@@H](O)[C@H]2O)c(=O)n1 | 0.0227 (inactive) | 0.00104 (inactive) | 0.0218 (inactive) | 0.000291 (inactive) | -0.00199 (inactive) | -3.83 | 1.31 | 1.03 | 38.1 | 3.18 | -1.16 (inactive) and -0.05 (inactive) | -0.0152 (inactive) | 0.00381 (inactive) | 1.02 (inactive) | 1.36% (inactive) | 4.86% (inactive) | 1.04 (inactive) |
| NS(=O)(=O)c1cc2c(cc1Cl)NC=NS2(=O)=O | 0.0234 (inactive) | 0.0235 (inactive) | 0.0235 (inactive) | 0.0288 (inactive) | 0.0443 (inactive) | -50.5 | 1.24 | 0.96 | 80.6 | 4.54 | 0.185 (inactive) and 0.555 (inactive) | -2.4e-05 (inactive) | 0.00339 (inactive) | 0.95 (inactive) | -5% (inactive) | -1.24% (inactive) | 0.94 (inactive) |
